Values joined by “and” are separate entries in the source; they are usually repeats but may differ in a detail not shown here. Equal values may be shown once. Records with an inconclusive call do not appear. A structure can be active in one record and inactive in another. Active and inactive are the calls of the source. Unless noted, calls come from the whole dose curve.
Assays:
[1] = Nuclear factor erythroid 2-related factor 2/antioxidant responsive element (Nrf2/ARE) small molecule agonists: qHTS cell viability counter screen in human keratinocytes (AID 1919968; active = well fitted curve in the direction sought with a large enough effect in the repeat runs; an effect the other way counts as inactive or inconclusive; note: nearly all actives have a fitted effect of over 55% in size; note: potency is the fitted concentration of half-maximal effect)
Summary of the method: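 KeratinoSens cells (HaCaT keratinocytes stably carrying an ARE-luciferase reporter) were seeded at 1,500 cells/well and rested 5 h at 37 C/5% CO2. They were then exposed to compounds in DMSO for 23 h. Viability was read by CellTiter-Fluor fluorescence after 1 h.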

[2] = Nuclear factor erythroid 2-related factor 2/antioxidant responsive element (Nrf2/ARE) small molecule agonists: luciferase reporter gene qHTS assay in human keratinocytes (AID 1919969); note: nearly all actives have a fitted effect of over 35% in size; note: potency is the fitted concentration of half-maximal effect
[3] = molecular target: Gonadotropin-releasing hormone receptor (Homo sapiens) (UniProt P30968); assay: Human gonadotropin-releasing hormone receptor (GnRHR) small molecule agonists, calcium flux assay in GnRHR-HEK293 cells (AID 1920063); note: nearly all actives have a fitted effect of over 35% in size; note: potency is the fitted concentration of half-maximal effect
Summary of the method: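 HEK293 cells stably expressing human GnRHR were plated 18 h at 37 °C, loaded with calcium dye 1 h at 37 °C, then given compound in agonist mode; fluorescence (Ex/Em 480/540) read kinetically for 3 min at 1 s intervals.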

[4] = molecular target: KiSS-1 receptor (Homo sapiens) (UniProt Q969F8); assay: Human kisspeptin (KISS1R) small molecule agonists, calcium flux assay in KISS1R-HEK293 cells (AID 1920064; active = well fitted curve in the direction sought with a large enough effect in the repeat runs; an effect the other way counts as inactive or inconclusive; note: potency is the fitted concentration of half-maximal effect)
Summary of the method: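 HEK293 cells stably expressing human KISS1R were plated 18 h at 37 °C, loaded with calcium dye for 1 h at 37 °C, then given compound by pin tool. Fluorescence (Ex/Em 480/540) was read kinetically for 3 min.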

[5] = p53 small molecule agonists, cell-based qHTS assay with human liver microsomes: qHTS cell viability counter screen (AID 1963579); note: nearly all actives have a fitted effect of over 45% in size
Summary of the method: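 After the 460/530 nm beta-lactamase read, CellTiter-Glo was added to the same wells and luminescence measured after 30 min at room temperature, giving viability of p53RE-bla cells treated 16 h with compounds plus microsomes and NADPH.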

[6] = p53 small molecule agonists, cell-based qHTS assay with rat liver microsomes: qHTS cell viability counter screen (AID 1963580); note: nearly all actives have a fitted effect of over 45% in size
Summary of the method: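 p53RE-bla HCT-116 cells (4,000/well) rested 5 h at 37 C, then given Tox21 compounds in DMSO with rat liver microsomes (0.5 mg/mL final) plus NADPH (0.5 mg/mL final) for 16 h at 37 C. Viability read by CellTiter-Glo luminescence after 30 min at room temperature.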

[7] = p53 small molecule agonists, cell-based qHTS assay: qHTS cell viability counter screen (AID 1963581); note: nearly all actives have a fitted effect of over 45% in size
Summary of the method: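 p53RE-bla HCT-116 cells were exposed to compounds for 16 h at 37 C; after the beta-lactamase FRET read in the same wells, CellTiter-Glo was added and luminescence (intracellular ATP) read after 30 min at room temperature.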

[8] = molecular target: 5-hydroxytryptamine receptor 2A (Homo sapiens) (UniProt P28223); assay: 5-hydroxytryptamine receptor 2A (HTR2A) small molecule antagonists, cell-based qHTS assay (AID 1963586); note: nearly all actives have a fitted effect of over 45% in size
Summary of the method: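 Antagonist-mode intracellular calcium assay: DOI (4 nM) added after 5 min compound pre-incubation at room temperature to dye-loaded HTR2A-CHO cells. Fluorescence followed for 3 min, sampled every second.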

[9] = molecular target: 5-hydroxytryptamine receptor 2A (Homo sapiens) (UniProt P28223); assay: 5-hydroxytryptamine receptor 2A (HTR2A) small molecule agonists, cell-based qHTS assay (AID 1963587); note: nearly all actives have a fitted effect of over 30% in size; note: potency is the fitted concentration of half-maximal effect
Summary of the method: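 HTR2A-CHO cells, plated 18 h at 37 C/5% CO2, dye-loaded 1 h at 37 C; compounds in DMSO added by pin tool (agonist mode). Intracellular calcium flux read as kinetic fluorescence on FDSS over 2 min at 1 s intervals.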

[10] = molecular target: Muscarinic acetylcholine receptor M1 (Homo sapiens) (UniProt P11229); assay: Cholinergic receptor muscarinic 1 (CHRM1) small molecule antagonists, cell-based qHTS assay (AID 1963588); note: nearly all actives have a fitted effect of over 40% in size
Summary of the method: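 CHRM1-CHO calcium-flux assay, antagonist mode. Cells were seeded 18 h, dye-loaded 1 h at 37 C and given compound for 5 min at RT, then acetylcholine was added at 50nM. FDSS fluorescence was read 3 min; 15 concentrations, three runs.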

[11] = molecular target: Beta-2 adrenergic receptor (Homo sapiens) (UniProt P07550); assay: Adrenergic beta2 receptor (ADRB2) small molecule antagonists, cell-based qHTS assay (AID 1963592); note: series mostly up to about 92 µM; nearly all actives have a fitted effect of over 50% in size
Summary of the method: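 Cells (CHO, stable ADRB2 overexpression) incubated 18-20hr at 37C; compounds added from DMSO; agonist mix (1nM isoproterenol, 100uM IBMX, 25uM Ro-20-1724) added; 0.5hr RT; d2-cAMP and anti-cAMP-cryptate added; 1hr RT; 665/615 nm read.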

[12] = molecular target: Beta-2 adrenergic receptor (Homo sapiens) (UniProt P07550); assay: Adrenergic beta2 receptor (ADRB2) small molecule agonists, cell-based qHTS assay (AID 1963593);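 note: CHO cells stably overexpressing human ADRB2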
Summary of the method: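 CHO cells stably over-expressing ADRB2 were plated overnight at 37C, then dosed with compounds plus a stimulation mix containing 100uM IBMX and 25uM Ro-20-1724 for 0.5hr at room temperature. cAMP was measured by HTRF competition, 1hr.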

[13] = molecular target: D(2) dopamine receptor (Homo sapiens) (UniProt P14416); assay: Dopamine D2 receptor (DRD2) small molecule agonists, cell-based qHTS assay (AID 1963594); note: nearly all actives have a fitted effect of over 35% in size
Summary of the method: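 HEK293 cells stably expressing DRD2 were cultured 24 h at 37 C, then given Ro20-1724 (0.1 mM final) and compounds for 10 min at room temperature. NKH477 (200nM) was then added for 30 min. cAMP was read by HTRF.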

[14] = molecular target: D(2) dopamine receptor (Homo sapiens) (UniProt P14416); assay: Dopamine D2 receptor (DRD2) small molecule antagonists, cell-based qHTS assay (AID 1963595; active = well fitted inhibition curve with a large enough effect in the signal ratio in the repeat runs, with a control signal flat; the % refers to the signal ratio; note: potency is the fitted concentration of half-maximal effect)
Summary of the method: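 DRD2-HEK293; 0.1 mM Ro20-1724; cpd 10 min RT; NKH477 200 nM + quinpirole 12 nM, 30 min RT; HTRF cAMP (cAMP-d2/anti-cAMP cryptate), 665/620 nm ratio after 1 h.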

[15] = p53 small molecule agonists, cell-based qHTS assay with rat liver microsomes (AID 1963578)
Summary of the method: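 Metabolic activation is supplied by rat liver microsomes with NADPH (each 0.5 mg/mL final). p53RE-bla cells incubate with compound 16 h at 37 C; reporter activity is measured by LiveBLAzer fluorescence.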

[16] = p53 small molecule agonists, cell-based qHTS assay (AID 1963582; active = well fitted activation curve with a large enough effect in the signal ratio in the repeat runs, not every such curve was filed as active; the % refers to the signal ratio)
Summary of the method: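 p53RE-bla beta-lactamase reporter cells rested 5 h at 37 C/5% CO2, then received compounds in DMSO by pin transfer and were incubated 16 h at 37 C. LiveBLAzer B/G FRET substrate was loaded for 2 h at room temperature before fluorescence reading.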

[17] = molecular target: Muscarinic acetylcholine receptor M1 (Homo sapiens) (UniProt P11229); assay: Cholinergic receptor muscarinic 1 (CHRM1) small molecule agonists, cell-based qHTS assay (AID 1963589); note: nearly all actives have a fitted effect of over 35% in size
Summary of the method: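 CHO cells stably expressing human CHRM1, seeded 18 h at 37 C/5% CO2, dye-loaded 1 h at 37 C, then given compound in agonist mode; intracellular calcium fluorescence read kinetically at 1 s intervals. Fifteen concentrations, three independent runs.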

[18] = cAMP Responsive Elements (CRE) small molecule agonists, cell-based qHTS assay (AID 1963590)
Summary of the method: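 CRE-bla HEK 293T cells in DMEM with 10% dialyzed FBS, NEAA, pyruvate and 25 mM HEPES were plated 18 h at 37 C/5% CO2, then exposed to compounds in DMSO for 3 h before LiveBLAzer B/G FRET substrate addition.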

[19] = cAMP Responsive Elements (CRE) small molecule antagonists, cell-based qHTS assay (AID 1963591; active = well fitted inhibition curve with a large enough effect in the signal ratio in the repeat runs, not every such curve was filed as active; the % refers to the signal ratio)
Summary of the method: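 CRE-bla HEK293T cells were plated 18 h at 37 °C/5% CO2, pinned with compound in DMSO, then stimulated with NKH477 at 0.25 uM final for 3 h. LiveBLAzer B/G FRET substrate was added and plates incubated 2 h at room temperature.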

[20] = p53 small molecule agonists, cell-based qHTS assay with human liver microsomes (AID 1963577);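 note: p53 response element beta-lactamase reporter cells with liver microsomes plus NADPH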
Summary of the method: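 Steps: plate p53RE-bla cells, incubate 5 h at 37 C; add compound in DMSO; add microsomes (0.5 mg/mL final) and NADPH (0.5 mg/mL final); incubate 16 h at 37 C; add LiveBLAzer, 2 h RT; read fluorescence.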

Measured: Potency

Chain of Beta-2 adrenergic receptor (Homo sapiens) (P07550 whole entry, looked up): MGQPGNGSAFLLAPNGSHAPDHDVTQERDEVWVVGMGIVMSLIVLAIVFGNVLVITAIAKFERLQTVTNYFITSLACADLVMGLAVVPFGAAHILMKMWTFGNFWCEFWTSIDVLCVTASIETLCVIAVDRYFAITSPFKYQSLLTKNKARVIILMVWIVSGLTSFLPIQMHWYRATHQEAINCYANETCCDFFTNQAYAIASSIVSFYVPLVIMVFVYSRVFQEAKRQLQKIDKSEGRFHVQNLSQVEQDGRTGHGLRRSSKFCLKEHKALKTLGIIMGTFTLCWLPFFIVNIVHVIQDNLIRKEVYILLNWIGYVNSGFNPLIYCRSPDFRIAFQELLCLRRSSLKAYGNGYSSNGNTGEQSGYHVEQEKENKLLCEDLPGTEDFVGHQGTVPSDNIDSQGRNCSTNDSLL
Chain of KiSS-1 receptor (Homo sapiens) (Q969F8 whole entry, looked up): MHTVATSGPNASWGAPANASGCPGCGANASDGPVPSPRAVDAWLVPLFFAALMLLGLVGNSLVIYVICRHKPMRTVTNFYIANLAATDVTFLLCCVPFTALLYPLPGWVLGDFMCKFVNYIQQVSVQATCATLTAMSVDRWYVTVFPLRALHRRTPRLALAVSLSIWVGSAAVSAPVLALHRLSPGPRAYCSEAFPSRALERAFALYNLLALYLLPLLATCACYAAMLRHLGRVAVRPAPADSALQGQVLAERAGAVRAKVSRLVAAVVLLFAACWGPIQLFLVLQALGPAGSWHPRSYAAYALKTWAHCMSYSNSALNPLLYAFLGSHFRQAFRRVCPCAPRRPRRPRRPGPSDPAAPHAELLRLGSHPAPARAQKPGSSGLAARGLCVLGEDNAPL
Chain of Gonadotropin-releasing hormone receptor (Homo sapiens) (P30968 whole entry, looked up): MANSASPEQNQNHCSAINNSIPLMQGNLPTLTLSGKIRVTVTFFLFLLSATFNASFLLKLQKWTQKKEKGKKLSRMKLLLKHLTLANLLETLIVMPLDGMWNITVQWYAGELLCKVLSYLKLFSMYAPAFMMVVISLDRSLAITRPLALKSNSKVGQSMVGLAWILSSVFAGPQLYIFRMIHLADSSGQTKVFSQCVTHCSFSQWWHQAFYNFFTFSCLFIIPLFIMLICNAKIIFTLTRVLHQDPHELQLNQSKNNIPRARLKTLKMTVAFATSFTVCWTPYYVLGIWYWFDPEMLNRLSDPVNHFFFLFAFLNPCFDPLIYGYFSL
Chain of D(2) dopamine receptor (Homo sapiens) (P14416 whole entry, looked up): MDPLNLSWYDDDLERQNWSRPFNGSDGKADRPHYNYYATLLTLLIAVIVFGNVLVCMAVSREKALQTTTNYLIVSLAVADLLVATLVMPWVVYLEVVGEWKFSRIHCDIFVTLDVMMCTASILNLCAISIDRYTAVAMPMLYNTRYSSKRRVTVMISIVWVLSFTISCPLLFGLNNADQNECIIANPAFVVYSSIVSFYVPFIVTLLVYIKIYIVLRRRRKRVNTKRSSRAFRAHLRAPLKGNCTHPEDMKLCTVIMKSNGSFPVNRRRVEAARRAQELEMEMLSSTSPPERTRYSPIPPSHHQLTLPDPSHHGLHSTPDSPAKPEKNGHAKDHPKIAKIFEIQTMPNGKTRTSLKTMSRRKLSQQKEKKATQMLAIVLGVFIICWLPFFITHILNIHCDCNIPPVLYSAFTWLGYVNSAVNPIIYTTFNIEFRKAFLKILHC
Chain of 5-hydroxytryptamine receptor 2A (Homo sapiens) (P28223 whole entry, looked up): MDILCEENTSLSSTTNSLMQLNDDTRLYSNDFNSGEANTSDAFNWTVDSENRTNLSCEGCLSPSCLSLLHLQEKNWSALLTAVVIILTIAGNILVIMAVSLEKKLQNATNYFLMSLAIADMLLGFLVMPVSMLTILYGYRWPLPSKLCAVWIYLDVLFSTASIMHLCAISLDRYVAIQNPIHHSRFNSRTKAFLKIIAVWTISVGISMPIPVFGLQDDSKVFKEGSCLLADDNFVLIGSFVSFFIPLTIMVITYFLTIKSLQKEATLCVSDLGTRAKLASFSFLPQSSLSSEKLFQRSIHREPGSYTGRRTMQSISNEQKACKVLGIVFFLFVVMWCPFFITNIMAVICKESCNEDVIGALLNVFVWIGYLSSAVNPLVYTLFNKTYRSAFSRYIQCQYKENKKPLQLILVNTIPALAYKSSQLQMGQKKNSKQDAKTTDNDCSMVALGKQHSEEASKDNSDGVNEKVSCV
Chain of Muscarinic acetylcholine receptor M1 (Homo sapiens) (P11229 whole entry, looked up): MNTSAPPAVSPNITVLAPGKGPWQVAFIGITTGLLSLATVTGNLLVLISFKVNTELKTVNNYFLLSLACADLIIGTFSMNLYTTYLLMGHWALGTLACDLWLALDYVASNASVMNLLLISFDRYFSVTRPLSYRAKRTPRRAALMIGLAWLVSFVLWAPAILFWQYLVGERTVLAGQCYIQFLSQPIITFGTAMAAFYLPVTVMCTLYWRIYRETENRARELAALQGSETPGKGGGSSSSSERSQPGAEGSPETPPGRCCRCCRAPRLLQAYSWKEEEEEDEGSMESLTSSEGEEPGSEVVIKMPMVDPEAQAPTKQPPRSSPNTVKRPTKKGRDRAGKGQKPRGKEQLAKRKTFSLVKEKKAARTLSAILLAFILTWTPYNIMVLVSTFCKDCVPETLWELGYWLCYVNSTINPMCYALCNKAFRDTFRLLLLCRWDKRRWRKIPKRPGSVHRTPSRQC

O=C1OC2(c3cc(Br)c(O)c(Br)c3Oc3c2cc(Br)c(O)c3Br)c2c(Cl)c(Cl)c(Cl)c(Cl)c21
active: [1] 4.86 µM and 18.6 µM | [3] 39 µM and 23.6 µM | [4] 55 µM and 33.4 µM | [9] 17.4 µM and 33.4 µM
inactive: [2] | [5] | [6] | [7] | [8] | [10] | [11] | [12] | [13] | [14]

CC(=O)OCCC1CCCCC1
inactive: [1] | [2] | [3] | [4] | [15] | [5] | [6] | [7] | [16] | [8] | [9] | [10] | [17] | [18] | [19] | [11] | [13] | [14]

CC(C)(C)NCC(O)c1ccc(O)c(CO)c1 (stereo not given)
active: [3] 30.1 nM | [14] 962 nM and 750 nM
inactive: [1] | [2] | [4] | [7] | [16] | [13]

O=C(Oc1ccccc1)c1ccccc1
inactive: [1] | [2] | [3] | [4] | [5] | [6] | [7] | [8] | [10] | [17] | [18] | [19] | [12] | [13]
55 µM (active) and inactive: [9]

O=C(O)c1ccc(C(=O)O)c(C(=O)O)c1
inactive: [1] | [2] | [3] | [4] | [5] | [6] | [7] | [8] | [9] | [10] | [17] | [18] | [19] | [11] | [13] | [14]

C[C@@H]1CC(=O)NN=C1c1ccc(NN=C(C#N)C#N)cc1
active: [1] 11.9 µM and 21.1 µM | [2] 23.7 µM and 26.6 µM
inactive: [3] | [4] | [5] | [6] | [7] | [8] | [9] | [10] | [17] | [11] | [13]

O=C(/N=N/C(=O)OCc1ccccc1)OCc1ccccc1
inactive: [1] | [2] | [3] | [4] | [20] | [15] | [6] | [7] | [16] | [8] | [9] | [10] | [17] | [18] | [19] | [11] | [12] | [14]

Cc1nc(C)c(C)nc1C
inactive: [1] | [2] | [3] | [20] | [15] | [5] | [6] | [7] | [16] | [8] | [9] | [10] | [17] | [18] | [19] | [11] | [12] | [13]
